Screens deposited in PubChem BioAssay by National Center for Advancing Translational Sciences (NCATS).
Only some compounds are listed: those with a hit (about 0.55% of all), similar ones and a draw of the others.
p53 reactivation: qHTS assay for re-activators of p53 using a Luc reporter | Potency, µM (titrated, usually from 92.2 µM), inactives show at the top dose activity change, positive = activation, actives largely listed as activators | 0.063% of 320,000 active | H1299 p53-A138V BP100-luciferase reporter, luminescence, 24 h; also: potency is read from the fitted curve at half-maximal effect; % of control where 0% means no effect; nearly all actives have a fitted effect of over 45% in size
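p53-null H1299 cells stably carrying temperature-sensitive p53-A138V and a BP100-luciferase reporter were pinned with compounds (4-point, 1:5 series) and held 24 hrs at 37 deg C. Luminescence was read 10 min after detection reagent.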
S-ASM inh: Inhibitors of Secretory Acid Sphingomyelinase (S-ASM): qHTS | Sphingomyelin phosphodiesterase (Homo sapiens), P17405 | placental ASM, HMU-PC fluorogenic substrate, 60 min | Potency, µM (doses to about 57.5 µM), inactives show at the highest dose activity change, negative = inhibition, hits mostly inhibitors | 0.006% of 340,000 active | AID 504937, 2011; also: potency is read from the fitted curve at half-maximal effect
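qHTS format. ASM enzyme prepared from human placenta hydrolyses the fluorogenic substrate HMU-PC0 (9 uM final) over 60 min at 37 °C after a 10 min compound preincubation.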
GCN5L2 inh-1: qHTS Assay for Inhibitors of GCN5L2. Histone acetyltransferase KAT2A (Homo sapiens), Q92830. GCN5L2 HAT assay, ThioGlo1 CoA-SH fluorescence. Potency, µM (doses to about 58.9 µM), for the others: top-dose activity change, negative = inhibition, most hits filed as inhibitors. 0.21% of 390,000 active; also: potency is read from the fitted curve at half-maximal effect; % is scaled to controls: 0 for no effect and ±100 for the full control effect
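ThioGlo1-coupled HAT assay: 20nM GCN5L2, 70uM acetyl-CoA, 75uM H3(1-25) peptide, pH 7.5. Fluorescence read at 340/540nm at start and after 20 min at room temperature.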
Tb PFK inh: qHTS Assay to Find Inhibitors of T. brucei phosphofructokinase; ATP-dependent 6-phosphofructokinase (Trypanosoma brucei brucei), O15648; AID 485367, 2010; T. brucei PFK, ADP-Glo luminescence; Potency, µM (series often up to 57.5 µM), for the others: at the top dose activity, negative = inhibition, usual class: inhibitors; 0.17% of 330,000 active;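 also: potency is read from the fitted curve at half-maximal effect; 0% = uninhibited 1x PFK enzyme wells and -100% = no-enzyme wells; nearly all actives have a fitted effect of over 60% in size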
Target sequence (O15648 whole entry, looked up): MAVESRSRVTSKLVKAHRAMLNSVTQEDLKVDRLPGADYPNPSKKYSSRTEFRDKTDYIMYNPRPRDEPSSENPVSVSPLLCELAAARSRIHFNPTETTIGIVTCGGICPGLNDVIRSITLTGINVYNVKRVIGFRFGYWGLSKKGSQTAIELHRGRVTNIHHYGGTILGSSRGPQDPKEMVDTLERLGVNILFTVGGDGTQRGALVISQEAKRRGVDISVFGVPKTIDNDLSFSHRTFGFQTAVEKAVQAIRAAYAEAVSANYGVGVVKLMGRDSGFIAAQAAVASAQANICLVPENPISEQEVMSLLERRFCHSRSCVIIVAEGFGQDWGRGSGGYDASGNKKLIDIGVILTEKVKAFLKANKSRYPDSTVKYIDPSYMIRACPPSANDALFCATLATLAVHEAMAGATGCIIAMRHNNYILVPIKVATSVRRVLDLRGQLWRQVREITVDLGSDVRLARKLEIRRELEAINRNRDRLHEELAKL
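Compounds were pin-transferred as a titration series up to 57 uM into substrate buffer (0.5 mM F6P, 0.1 mM ATP, pH 8.0), then 1.25 nM PFK was added and reactions ran 45 min before ADP-Glo detection.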
A-T KAP1 phos: qHTS Assay for Identifying a Potential Treatment of Ataxia-Telangiectasia; F2112 A-T fibroblasts, KAP-1 phosphorylation AlphaLISA; neocarzinostatin DNA damage 30 min before lysis; Potency, µM (doses to about 57.5 µM), for the others: at the highest dose activation, actives largely listed as activators; 0.19% of 320,000 active; AID 485349, 2010; also: potency is read from the fitted curve at half-maximal effect; % of control where 0% means no effect; nearly all actives have a fitted effect of over 45% in size
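hTERT-immortalized A-T patient fibroblasts (F2112), 500 cells/well in OPTI-MEM, 1% FBS, got compounds for 60 min, then NCS for 30 min at 37C. Lysates were then assayed for phospho-KAP-1 by AlphaLISA (anti-pKAP1 donor, anti-KAP1 acceptor beads), 6 hr at 25C.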
ERG-DNA inh: qHTS for Small Molecule Inhibitors of the ERG Ets/DNA interaction; Transcriptional regulator ERG (Homo sapiens), P11308; fluorescence polarization, His-ERG Ets domain / labelled DNA; Potency, µM (titrated, usually from 76.9 µM), for inactives: at the top dose FP activity, negative = inhibition, hits mostly inhibitors; 0.028% of 370,000 active; active = well fitted inhibition curve with a large enough effect in the polarisation, with a control signal flat; inconclusive = small, poorly fitted or top-dose-only effect, or effect the other way, or a change in a side signal; inactive = no such curve, though single readings can be large or run the other way; the % refers to the polarisation;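 also: polarization taken with two DNA probes labelled with fluorescein and Texas red; potency is read from the fitted curve at half-maximal effect; % of control where 0% means no effect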
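His-tagged ERG Ets domain (1 uM in the protein solution; 300mM KCl, 50mM Tris-HCl, 1mM EDTA, 1mM DTT, pH 7.5) received compound, then a probe mix of 5 nM fluorescein-DNA and 100nM Texas-615-DNA. Fluorescence polarization was read for both dyes.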
GCN5L2 inh-2: qHTS Assay for Inhibitors of GCN5L2: Hit confirmation; shares compounds with GCN5L2 inh-1; 70% of 140 active; AID 588347, 2011; Potency, µM, hits mostly inhibitors; GCN5L2 HAT, ThioGlo1 CoA fluorescence, 20 min
The depositor's hits bear a star; i = inactive; u = inconclusive; x = not tested or not shown; [ ] = dose if it differs, or a comment. Unless noted, calls follow the shape of the dose curve; as a rule, active = well fitted curve in the direction sought with a large enough effect; inconclusive = small, poorly fitted or top-dose-only effect, or another doubt; inactive = no such curve, though single readings can be large; an effect the other way counts as inactive or inconclusive.

SMILES	p53 reactivation	S-ASM inh	GCN5L2 inh-1	Tb PFK inh	A-T KAP1 phos	ERG-DNA inh	others
Cc1ccc(Cl)cc1NC(=O)c1cc2c(=O)n3cccc(C)c3nc2n1C	x	x	0%	x	x	3%
CCOc1ccc(CCNC(=O)c2cnc3sc(N4CCC(C)CC4)nn3c2=O)cc1	x	x	-27%	x	x	-8%
O=C(C1=NN(c2ccccc2)C2C(=O)N(c3cccc(Cl)c3)C(=O)C12)c1ccccc1 (stereo unspecified)	8%	-2%	25µM*	-5%	-2%	5%	GCN5L2 inh-2=36*
Cc1ccn2c(NC3CCCCC3)c(-c3cccc(-c4cccc(Cl)c4)c3)nc2c1	1%	30%	-28%	-7%	25µM*	21%
COc1ccc(C(=O)Nc2nnc(S(=O)(=O)N3CCN(c4ccc(F)cc4)CC3)s2)cc1	x	x	2%	x	x	-2%
O=C(O)c1cccc2c1C(=O)c1ccc(-c3ccc(F)cc3OCc3ccccc3)cc1S2(=O)=O	15%	7%	22µM*	-7%	-13%	-1%	GCN5L2 inh-2=u
Cc1cc(C)cc(NC(=O)CSc2nc3ccccc3nc2N2CCCCC2)c1	12%	22%	35µM*	-7%	u	10%
CC1(C)CC(=O)c2cc(-c3nc(-c4ccc(Cl)cc4)cs3)c(=O)[nH]c2C1	x	x	2%	x	x	-2%
CCOC(=O)c1cnc2cc(C)nn2c1-c1ccccc1	-6%	-1%	40µM*	1%	2%	6%	GCN5L2 inh-2=14*
O=C(O)CCCCC1CCSS1 (stereo unspecified)	9%	-4%	3.2µM*	u	0%	-12%
Cc1ccc(CSc2c(C)cnc3c2c(=O)n(C)c(=O)n3C)cc1	x	x	1%	x	x	-1%
COC(=O)c1ccccc1NC(=O)c1ccccc1OC	0%	-2%	-9%	-4%	11%	3%
c1ccc(-c2noc(-c3ccno3)n2)nc1	11%	1%	-16%	-1%	5%	12%
CC(C)C[C@H](N)c1nnc(SCc2ccc(Cl)cc2)o1	-3%	3%	-10%	-4%	40µM*	1%
c1ccc(C2CC(c3cccs3)=NN2c2ccccc2)cc1 (stereo unspecified)	4%	i	-6%	5%	20µM*	88%
CCN(CC)c1ccc2ccc(=O)oc2c1	-3%	i	u	-2%	-3%	7%
Cc1ccc(S(=O)(=O)NC(=S)c2ccccc2)cc1	x	3%	x	x	x	1%
Cc1ccc([C@@H]2CC=C(C(=O)O)[C@H](c3ccc(C(C)(C)C)cc3)N2S(=O)(=O)c2ccc(C)cc2)cc1	2%	-3%	u	0%	-9%	-3%
CCn1nc(C)c(CNC(=O)c2cc(COc3ccc(F)cc3Cl)on2)c1C	-1%	-2%	-6%	0%	1.6µM*	-5%
N#Cc1c(-c2cccs2)nc(SCc2ccc(Cl)cc2)[nH]c1=O	1%	14%	25µM*	-2%	2%	0%	GCN5L2 inh-2=29*
COc1cccc(-c2nnc(SCC(=O)N(C)c3ccccc3)o2)c1	x	x	-9%	x	x	0%
CCn1c2ccccc2c2c3ncc4cccn4c3ccc21	28µM*	i	-2%	0%	u	13%
COc1ccc(C2=NS(=O)(=O)N(C)C(C(=O)N3CCOCC3)=C2)cc1	7%	48%	-11%	1%	12%	4%
Cc1ccc(S(=O)(=O)/N=C2/C=C(Sc3ncn[nH]3)C(=O)c3ccccc32)cc1	-25%	-1%	22µM*	u	u	13%	GCN5L2 inh-2=1.3*
COc1ccc(S(=O)(=O)N2CCN(C(=O)c3cc4c(s3)CCC4)CC2)cc1	-3%	6%	16µM*	u	32%	0%	GCN5L2 inh-2=18*
SMILES	p53 reactivation	S-ASM inh	GCN5L2 inh-1	Tb PFK inh	A-T KAP1 phos	ERG-DNA inh	others
S=c1nc(-c2ccc(Cl)cc2)[nH][nH]1	1%	1%	-7%	-22%	6%	-2%
O=C(/C=C/c1ccccc1)NC(NC(=S)Nc1ccc(Cl)cc1)C(Cl)(Cl)Cl (stereo unspecified)	-8%	-3%	-11%	2%[0.46 µM]	-8%	13%
CCOC(=O)N1CCC(NC(=O)c2ccc3c(c2)sc2nc(-c4ccccc4)cn23)CC1	8%	-5%	-3%	0%	20µM*	-5%
O=C(O)c1[nH]c2ccccc2c1C(c1ccccc1)c1c(C(=O)O)[nH]c2ccccc12	x	-11%	-11%	-17%	-6%	4%
COc1ccc2c(c1)C(C)CC(C)(C)N2C(=O)CSc1ncn[nH]1 (stereo unspecified)	-2%	6%	-2%	3%	20µM*	-1%
CCn1nc(C)c(/C=N/NC(=O)Cn2cncn2)c1C	-4%	-5%	-6%	0%	3.2µM*	3%
O=C(CCc1ccc(O)c(O)c1)N/N=C/c1ccc2c(c1)OCO2	u	-5%	-18%	4.3µM*	-34%	8%
CCOc1ccccc1N1CSC2=C(C#N)C(c3c(OC)ccc4ccccc34)CC(=O)N2C1 (stereo unspecified)	14%	-2%	28µM*	-30%	0%	10%
O=C(NCCC1=CCCCC1)c1ccc2c(c1)N(Cc1ccc(Cl)cc1)C(=O)c1ccccc1S2(=O)=O	x	x	-4%	x	x	0%
FC(F)(F)C1=Nc2cccc3cccc(c23)N1	-8%	-5%	6.3µM*	0%	-2%	0%
N=C1/C(=C/c2ccc(-c3cccc(C(=O)O)c3)o2)C(=O)N=C2SC=C(c3ccccc3)N12	1%	-10%	22µM*	-1%	-1%	16%	GCN5L2 inh-2=16*
CC(C)NC(=O)c1ccc2c(c1)N(Cc1cccc(Cl)c1)C(=O)c1ccccc1S2=O (stereo unspecified)	x	x	1%	x	x	-2%
COc1cccc(-c2nnc(-c3ccc(C)o3)o2)c1	u	-1%	-11%	7%	x	0%
C=CCSc1nc2ccccc2n1C(=O)/C=C/c1cc(OC)c(OC)c(OC)c1	-10%	-9%	-21%	-2%	x	2%
COC(=O)c1ccc(C23CC4(C2)[C@H](CN(Cc2ccc(C(F)(F)F)cc2)[C@@H]4c2ccccc2)C3c2ccccc2)cc1 (stereo partly specified)	-3%	-8%	2%	-22%	40µM*	-5%
O=C(O)c1ccc(-n2cccc2/C=C2/NC(=O)N(c3cccc(Cl)c3)C2=O)cc1	-6%	1%	u	-25%	-1%	-1%	GCN5L2 inh-2=u
